Active and inactive are the calls of the source. How the source made its calls: active means hit-call score of the fitted dose curve at least 0.9, where 1 is the maximum; inactive means score below 0.9.
What follows are molecules tested against CYP2E1, CYP2E1 (gene 1571) (UniProt P05181) (assay: ERF_FR_ADME_hCYP2E1: Eurofins (ERF) CYP450-related Enzyme Activity (ADME) Assay for CYP2E1).
Experimental: ERF_FR_ADME_hCYP2E1 is a biochemical, single-readout assay that uses extracted gene-proteins in a cell-free assay. Measurements were taken 0.16 hour after chemical dosing in a 96-well plate. See CYP2E1 inhibition (recombinant, EC substrate).ERF_FR_ADME_hCYP2E1 is an assay component calculated from the ERF_FR_ADME_hCYP2E1 assay. It is designed to measure enzyme activity using a type of enzyme reporter as detected by peak area response of 6-hydroxychlorzoxazone with HPLC-MS/MS technology.Data from the assay component ERF_FR_ADME_hCYP2E1 was analyzed at the assay endpoint, ERF_FR_ADME_hCYP2E1, in the positive analysis fitting direction relative to acetonitrile as the negative control and baseline of activity. Using a type of enzyme reporter, loss-of-signal activity can be used to understand changes in enzymatic activity as they relate to gene CYP2E1. To generalize the intended target to other relatable targets, this assay endpoint is annotated to the cyp intended target family, where the subfamily is steroidogenesis-related.
Assay is performed using 20 uM chlorzoxazone, cells are pre-incubated for 5 minutes, and then 10 minutes incubation with NADPH at 37C.

Sequence of CYP2E1, CYP2E1 (gene 1571) (P05181 whole entry, looked up): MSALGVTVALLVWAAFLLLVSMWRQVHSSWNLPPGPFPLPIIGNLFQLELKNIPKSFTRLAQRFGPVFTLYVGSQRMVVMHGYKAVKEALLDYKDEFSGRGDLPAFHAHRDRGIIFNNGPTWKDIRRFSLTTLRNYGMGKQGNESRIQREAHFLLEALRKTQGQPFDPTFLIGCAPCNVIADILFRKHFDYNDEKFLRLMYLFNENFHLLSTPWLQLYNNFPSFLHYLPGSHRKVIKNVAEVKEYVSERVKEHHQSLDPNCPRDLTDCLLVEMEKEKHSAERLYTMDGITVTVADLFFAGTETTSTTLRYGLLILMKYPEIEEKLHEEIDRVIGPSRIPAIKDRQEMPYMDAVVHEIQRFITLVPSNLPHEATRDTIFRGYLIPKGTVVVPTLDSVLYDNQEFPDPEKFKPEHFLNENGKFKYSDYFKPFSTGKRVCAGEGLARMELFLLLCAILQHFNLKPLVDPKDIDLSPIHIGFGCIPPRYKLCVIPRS

AC50, active:
O=C(/C=C/c1ccc(O)cc1)CC(=O)/C=C/c1ccc(O)cc1 1150 nM
COc1cc(CCC(=O)CC(=O)CCc2ccc(O)c(OC)c2)ccc1O 1240 nM
COc1cc(/C=C/C(=O)CC(=O)/C=C/c2ccc(O)c(OC)c2)ccc1O 1080 nM

From PubChem BioAssay AID2284059 (EPA ToxCast)
